Hits are enriched below; roughly 0.81% of the tested compounds scored in any of these assays.
SRC3 inh: SRC3 coactivator transcriptional activity inhibitors, primary screen, cell-based, luminescence; Nuclear receptor coactivator 3 (Homo sapiens), Q9Y6Q9; HEK293 GAL4-SRC3 luciferase reporter; inhibition, % at 3.6 µM; actives 0.17% (n = 360,000);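 active = inhibition above a per-campaign cutoff, the mean of all compounds plus 3 SD, cut at about 60% in these data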;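 note: 0% = DMSO-treated cells and 100% = gossypol-treated cells at 36 µM; higher means less SRC3-driven luciferase light from the GAL4 reporter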
SRC2 inh: inhibition of GAL4-SRC2 driven luciferase reporter, primary screen, SRC2 inhibitor project, cell-based, luminescence | actives 0.17% (n = 370,000) | HEK293 GAL4-SRC2 luciferase reporter | AID 651957, 2012 | inhibition, % at 9 µM;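 active = inhibition above the mean inhibition of all tested compounds plus 3 SD, set per campaign, cut at about 52% in these data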;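 note: 0% = DMSO treated cells and 100% = cells given Gossypol at 36 µM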
COUP-TFII inh: NR2F2 transcriptional activity inhibitors, primary screen, cell-based, luciferase reporter, HEK293T, luminescence; COUP transcription factor 2 (Homo sapiens), P24468; AID 686940, 2013; inhibition, % at 8.6 µM; actives 0.7% (n = 370,000); HEK293T NGFI-A luciferase reporter;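 active = inhibition above a per-plate cutoff, mean inhibition of test wells between control levels plus 3 SD, cut at about 38% in these data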;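 note: cells cotransfected with COUP-TFII expression vector driving the NGFI-A reporter; 0% = median of COUP-TF2 test wells and 100% = reporter-only cells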
LRH-1 inv ag: LRH-1 (NR5A2) inverse agonists, primary screen, cell-based, luminescence, HEK293T, StAR-luciferase reporter; Nuclear receptor subfamily 5 group A member 2 (Homo sapiens), O00482; LRH-1 transfected, 24 h; inhibition, % at 3.6 µM; actives 0.13% (n = 360,000); AID 602396, 2012;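 active = inhibition above the mean inhibition of all tested compounds plus 3 SD, cut at about 73% in these data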;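 note: 0% = DMSO wells and 100% = reporter-only cells lacking LRH-1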
SRC1 inh: SRC1 coactivator transcriptional activity inhibitors, primary screen, cell-based, luminescence; HEK293 GAL4-SRC1 luciferase reporter; inhibition, % at 3.6 µM; actives 0.12% (n = 360,000);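 active = inhibition above the campaign mean plus 3 SD, with each screening campaign given its own cutoff, cut at about 60% in these data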;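 note: 0% = DMSO treated cells and 100% = gossypol at 36 µM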
VP16 Luc counter: Gal4-VP16 luciferase reporter inhibitors, counter-screen for COUP-TFII antagonist project, cell-based, luminescence, HEK293; shares compounds with COUP-TFII inh; inhibition, % at 8.5 µM; actives 25% (n = 2,500); in the data active = inhibition above about 13%
NR2F2 inh conf: NR2F2 transcriptional activity inhibitors, confirmation, cell-based, luciferase reporter, HEK293, triplicate; HEK293 NGFI-A luciferase reporter, luminescence; AID 687008, 2013; actives 45% (n = 2,500); inhibition, % at 8.5 µM; shares compounds with COUP-TFII inh;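 active = mean inhibition over three repeats above a set limit taken from the earlier primary screen, cut at about 38% in these data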;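 note: 100% = cells given the luciferase reporter alone without the COUP-TF2 vector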
Numbers without * were called inactive; . = no result shown.

SMILES	SRC3 inh	SRC2 inh	COUP-TFII inh	LRH-1 inv ag	SRC1 inh	VP16 Luc counter	NR2F2 inh conf
CC(=O)c1ccc(N2CCN(C(=O)/C=C/c3ccc(S(=O)(=O)NCc4ccco4)cc3)CC2)cc1	26	15	54*	25	12	-1	28
Cc1cc(NC2CCCCC2)nc(NCc2ccccc2)n1	33	-22	52*	5	17	-2	19
Cc1ccc(CNC(=O)C(=O)NCC2OCCN2S(=O)(=O)c2ccc(Br)cc2)cc1 (centres undefined)	24	8	48*	24	-48	-2	12
Cc1cc(N=Cc2c(O)n(-c3ccc(C)c(C)c3)c(=O)c3ccccc23)no1	.	-10	12	.	.	.	.
C[C@H]1COc2cc(Br)ccc2S(=O)(=O)N1Cc1cn(Cc2ccc(F)cc2)nn1	.	-3	-21	.	.	.	.
Cc1cc2sc3ccc(C#CC4(O)CCCCC4)cc3c(=O)c2cc1C	87*	82*	89*	78*	88*	89*	109*
CC(C)(C)c1ccc(Oc2ccc(NC(=O)c3ccco3)cn2)cc1	32	41	43*	-7	-2	29*	59*
CC(=O)c1cccc(N=c2scc(-c3ccc(S(=O)(=O)N4CCOCC4)cc3)n2CCO)c1	54	-5	60*	46	26	4	65*
COc1ccc(OC)c(CC(=O)Nc2ccc3c(c2)c(=O)n(C)n3Cc2cccc(C(F)(F)F)c2)c1	2	58*	83*	-7	2	-9	5
CCN(CC)S(=O)(=O)c1cccc(NC(=O)Nc2cccc(C(F)(F)F)c2)c1	50	15	39*	35	17	-5	13
COc1ccc(-c2c(C)nc3c(-c4ccc(F)cc4)cnn3c2N)cc1	-61	-31	-42	-31	-54	.	.
Cc1ccc(NC(=O)CSc2ncnc3ccccc23)cc1S(=O)(=O)N1CCCCC1	18	36	39*	-25	-9	-7	8
Cc1cccc(CNC(=S)OCCN2CCCC23CCC(c2ccccc2)CC3)c1 (centres undefined)	.	.	1	.	.	.	.
Cn1c(=O)c2cc(S(=O)(=O)N3CCN(c4ccccc4Cl)CC3)ccc2n(C)c1=O	.	7	0	.	.	.	.
Cc1ccc(SCc2cc(=O)[nH]c(Nc3nc(C)c4ccc(C)cc4n3)n2)cc1	17	-23	-7	15	-53	.	.
Cc1sc(NC(=O)CN2CCOCC2)nc1-c1ccc2c(c1)CCN2S(=O)(=O)c1ccccc1	19	-6	65*	18	19	9	56*
COC(=O)C1=C(C(=O)OC)[C@@]2([C@H](Cc3ccc(C)cc3)Nc3ccccc3)C=C[C@@H]1O2	.	.	49*	.	.	-2	24
O=C(Nc1ccccc1)c1cc(C2CCCN(C(=O)c3ccccc3)C2)on1 (centres undefined)	-51	-27	-12	-2	-27	.	.
CN(C)c1ccc(CNc2ncnc3sccc23)cc1	12	19	66*	47	25	11	52*
COc1ccc2c(c1)sc1nc(-c3ccccc3)cn12	13	61*	47*	-1	5	47*	40*
Cc1cccc(-c2cccc(NC(=O)C3CCCN(C(=O)c4csc(C)n4)C3)c2)c1 (centres undefined)	7	7	42*	25	19	-35	18
Cc1nnsc1C(=O)NC1CCCc2c1cnn2-c1ccc(C(C)(C)C)cc1 (centres undefined)	23	37	65*	42	11	-2	66*
O=C(Nc1ccc(F)cc1F)C1CCCN1S(=O)(=O)c1cccnc1 (centres undefined)	.	19	4	.	.	.	.
CN1N=C(C(=O)NC2CCCc3c2cnn3-c2ccc(F)cc2F)CCC1=O (centres undefined)	22	7	17	0	20	.	.
CCCn1c(CN(C)Cc2ccccc2)nc2c1c(=O)n(C)c(=O)n2C	-1	18	24	9	10	.	.
O=S(=O)(c1ccc(C(F)(F)F)cc1)N1CCCc2nc(-c3ccc(Br)cc3)ccc21	.	-18	-16	.	.	.	.

Screening results deposited in PubChem BioAssay by The Scripps Research Institute Molecular Screening Center.
